Test results published in PubChem BioAssay AID488969 (Vanderbilt High Throughput Screening Facility, 2010).
In all, about 110,000 compounds were measured (“z-score”: median about -0.1, highest 2% from about 2 on). The entries come from a sample that favours the highest values as a whole. Activity calls are given as the source filed them.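 How the source made its calls: active means z-score in the third read window above 3 or below -3; inactive means the rest.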

biological target: Metabotropic glutamate receptor 8 (Rattus norvegicus) (UniProt P70579); assay: rat mGluR8 modulators via GIRK flux, primary screen, cell-based, thallium flux, HTS (AID 488969); conditions: HEK293 rat mGluR8, GIRK (G protein-gated inwardly rectifying potassium channel) thallium flux, FluoZin2; at 10 µM; stronger effect = higher value; submaximal glutamate (EC20) added with thallium
Sequence (P70579 whole entry, looked up): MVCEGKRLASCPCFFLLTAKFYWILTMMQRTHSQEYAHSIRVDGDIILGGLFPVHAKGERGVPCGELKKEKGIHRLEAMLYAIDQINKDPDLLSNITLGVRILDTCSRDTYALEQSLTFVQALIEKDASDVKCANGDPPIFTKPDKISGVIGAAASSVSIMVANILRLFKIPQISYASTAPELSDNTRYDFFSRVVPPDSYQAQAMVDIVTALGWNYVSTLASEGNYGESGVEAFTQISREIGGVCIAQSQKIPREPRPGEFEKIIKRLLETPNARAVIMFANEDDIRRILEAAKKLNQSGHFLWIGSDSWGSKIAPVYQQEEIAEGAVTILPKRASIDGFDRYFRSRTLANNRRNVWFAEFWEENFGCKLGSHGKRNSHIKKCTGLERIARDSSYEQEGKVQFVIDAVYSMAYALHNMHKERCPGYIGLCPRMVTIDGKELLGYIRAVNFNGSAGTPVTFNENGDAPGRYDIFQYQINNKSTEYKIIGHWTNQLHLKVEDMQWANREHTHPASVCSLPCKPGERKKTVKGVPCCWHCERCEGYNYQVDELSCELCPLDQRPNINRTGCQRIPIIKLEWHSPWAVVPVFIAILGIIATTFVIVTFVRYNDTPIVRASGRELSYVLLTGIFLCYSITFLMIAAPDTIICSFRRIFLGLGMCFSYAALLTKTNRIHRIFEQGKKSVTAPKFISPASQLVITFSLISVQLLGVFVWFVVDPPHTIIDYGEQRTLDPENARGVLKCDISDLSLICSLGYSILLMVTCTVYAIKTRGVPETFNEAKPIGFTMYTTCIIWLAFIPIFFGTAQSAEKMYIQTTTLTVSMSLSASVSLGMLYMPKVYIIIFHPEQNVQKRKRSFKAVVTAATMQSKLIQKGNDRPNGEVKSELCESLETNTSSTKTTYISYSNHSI

Compound | z-score
O=C(Nc1cccc(Cl)c1)Nc1nccs1 | 10.2 (active)
CC(C)(NC(=O)N1CCOCC1)c1cccc(C(C)(C)NC(=O)N2CCOCC2)c1 | -0.126
O=C(Nc1nc2ccc(F)cc2s1)C1CCCO1 (stereo not given) | 0.535
COc1ccc(CCNC2=NCC(C)S2)cc1 (stereo not given) | 0.0523
CCCn1c(SCc2nc(-c3cccs3)no2)nnc1-c1ccncc1 | 0.141
COC(=O)C(C)C1Sc2ccccc2NC1=O (stereo not given) | -0.34
O=C(O)Cc1c(O)ccc2ccccc12 | -0.0548
O=C(NC(=S)N1CCOCC1)C12CC3CCC(CC(C3)C1)C2 | 0.454
COc1ccc(NC(=O)Cn2c(=O)n(CC(=O)NCc3ccco3)c(=O)c3ccccc32)cc1 | 0.213
N#Cc1cnn(Cc2ccccc2)c1N | -0.318
CCNC(=O)CC1SC(=Nc2cccc(Cl)c2C)N(C)C1=O (stereo not given) | 0.271
Cc1ccc(C(=O)Oc2coc(CSc3nnc(NC(=O)C4CC4)s3)cc2=O)cc1C | 0.84
O=C(CNS(=O)(=O)c1ccccc1)N1CCN(c2ccccc2)CC1 | -0.0656
O=C(CC12CC3CC(CC(C3)C1)C2)NC(=S)N1CCCCC1 | 2.58
COC(=O)c1ccc(COC(=O)c2ccc(CS(=O)(=O)c3ccc(C)cc3)cc2)cc1 | -0.331
COc1ccc(OCC(=O)Nc2ccccc2O)cc1 | -0.431
Cc1cc(C)cc(OCCCCCNCCO)c1 | -0.911
CC(C)C(C)(C#N)NC(=O)CSc1nnc(-c2ccncc2)n1Cc1ccccc1 (stereo not given) | 0.023
O=C(Nc1nnc(-c2cccs2)o1)c1cccc(F)c1 | 4.44 (active)
Cc1cc(=O)[nH]c(-n2nc(C)c(Oc3ccccc3O)c2C)n1 | -0.0623
CCS(=O)(=O)N1CCN(C(=O)COc2ccc(-c3ccccc3)cc2)CC1 | -0.0325
C=CCN1C(=O)C2C(C(=O)NC3CCCCC3)C3C=CC2(O3)C1C(=O)NC1CCCC1 (stereo not given) | -0.014
COc1ccc(CN2CCNC(=O)C2CC(=O)O)cc1OC (stereo not given) | 3.61 (active)
O=C(O)CN=C(NS(=O)(=O)c1ccccc1)c1ccccc1 | 4.61 (active)
CC(C)(C)NC(=O)C1CCCN(S(=O)(=O)c2cccc3cccnc23)C1 (stereo not given) | -0.133
O=C(c1ccco1)N1CCCC(c2ccccc2)C1 (stereo not given) | -0.388
O=C(NC(=S)Nc1ccc(Cl)cn1)C(c1ccccc1)c1ccccc1 | 0.284
Cc1ccc(N(C(=O)CS(=O)CC(=O)Nc2ccc(F)cc2)C(C(=O)NC2CCCCC2)c2ccco2)cc1 (stereo not given) | -0.219
CCOC(=O)c1nnc(-c2ccccc2)nc1Oc1ccccc1Cl | -0.346
Cc1ccc(S(=O)(=O)Nc2ccc3c(c2)CCC3)cc1 | -0.101
